Assay results from PubChem BioAssay.
Active and inactive are the calls of the source. Unless noted, the rule behind the calls is not given here.

Legend:
[1] = resazurin metabolic signal in HepG2 cells – cell-based, resazurin fluorescence, 24 h, PK04 Diversity Set, profiling panel (AID 1172); conditions: HepG2 viability, higher = more signal
[2] = budding yeast growth changes without added modifier – OD600, strain BY4716, 24 h, basal condition, primary screen (AID 1173); conditions: S. cerevisiae BY4716 growth, OD600, 24 h; higher = more signal, called active from +8 up or from −8 down
[3] = viability profiling in MM1S myeloma cells – cell-based, resazurin fluorescence, basal, 24 h, PK04 Diversity Set, profiling panel (AID 1174); conditions: higher = more signal, called active from +8 up or from −8 down;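 note: MM1S multiple myeloma cell line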
[4] = molecular target: Dihydroorotate dehydrogenase (quinone), mitochondrial (Plasmodium falciparum (isolate 3D7)) (UniProt Q08210); experiment: inhibition of P. falciparum DHODH – biochemical, C-terminal His tag, absorbance 600 nm, primary screen (AID 1175); conditions: PfDHODH enzyme, DCIP absorbance 600 nm; higher = more signal, called active from +8 up or from −8 down;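 note: recombinant parasite enzyme with a five histidine tag at its C terminus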
[5] = inhibition of PAO1 biofilm formation – strain PAO1, LB-PBS medium, absorbance 600 nm, primary screen (AID 1176); conditions: P. aeruginosa PAO1 growth/biofilm, A600, 12 h; higher = more signal
[6] = growth modulation of vineyard yeast isolate – strain RM11-1a, OD600, basal, 24 h, primary screen (AID 1177);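 note: cultures grown under basal conditions with no added stressor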; conditions: S. cerevisiae RM11-1a growth, OD600, 24 h; higher = more signal, called active from +8 up or from −8 down
[7] = growth of efflux-deficient E. coli DRC39 – strain DRC39, OD650, 24 h, E. coli filamentation inducers, primary screen (AID 1178);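 note: growth measured as culture turbidity by optical density at 650 nm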; conditions: E. coli DRC39 acrAB, higher = more signal, called active from +8 up or from −8 down
[8] = growth of efflux-deficient E. coli DRC39 – strain DRC39, OD650, 48 h, E. coli filamentation inducers, primary screen (AID 1179);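 note: screen aims at cell division blockers that make cells filament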; conditions: E. coli DRC39 delta-acrAB growth, higher = more signal, called active from +8 up or from −8 down
[9] = viability profiling in RPMI8226 myeloma cells – cell-based, resazurin fluorescence, basal, 24 h, PK04 Diversity Set, profiling panel (AID 1180); conditions: higher = more signal;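 note: RPMI8826 multiple myeloma cell line at 5000 cells per well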
[10] = molecular target: E3 ubiquitin-protein ligase XIAP (Homo sapiens) (UniProt P98170); experiment: small molecules binding XIAP protein – biophysical, small-molecule microarray, fluorescence 635 nm, primary screen (AID 1181); conditions: higher = more signal;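 note: score merges 667 nm emission and signal to noise over triplicate slides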
[11] = tested on: XIP peptide (Xip251-270) binding; experiment: XIP fragment 251-270 binding compounds – biochemical, small-molecule microarray, fluorescence 635/667 nm, 0.1 µg/mL protein, primary screen (AID 1182); conditions: fluorescent protein binding, 635 nm, higher = more signal, called active from +8 up or from −8 down
XIP peptide (Xip251-270) = experiment: compounds binding XIP fragment 251-270 – biochemical, small-molecule microarray, fluorescence 635/667 nm, 0.5 µg/mL protein, primary screen (AID 1183); conditions: fluorescence 635 nm, higher = more signal
[12] = blood-stage malaria parasite viability loss – strain 3D7, DAPI fluorescence, 100 nL, primary screen (AID 1184);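 note: parasites grown inside human red blood cells in medium with human serum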; conditions: P. falciparum 3D7 growth, 3 d, higher = more signal
[13] = molecular target: Homeobox protein Hox-A13 (Mus musculus) (UniProt Q62424); experiment: disruptors of Hoxa13 oligonucleotide interaction – biochemical, fluorescence polarization, labeled oligonucleotide, primary screen (AID 1185); conditions: Hoxa13:DNA binding, 15 min, higher = more signal, called active from +8 up or from −8 down
[14] = blockers of DNA damage checkpoint Chk1 activation – imaging, HeLa, hydroxyurea, phospho-Chk1 antibody, percent positive cells, primary screen (AID 1186); conditions: hydroxyurea-induced phospho-Chk1 immunofluorescence imaging, higher = more signal
[15] = blockers of DNA damage checkpoint Chk1 activation – imaging, HeLa, hydroxyurea, phospho-Chk1 nuclear intensity, primary screen (AID 1187); conditions: hydroxyurea-induced phospho-Chk1 immunofluorescence imaging, higher = more signal

Sequence of Dihydroorotate dehydrogenase (quinone), mitochondrial (Plasmodium falciparum (isolate 3D7)) (Q08210 whole entry, looked up): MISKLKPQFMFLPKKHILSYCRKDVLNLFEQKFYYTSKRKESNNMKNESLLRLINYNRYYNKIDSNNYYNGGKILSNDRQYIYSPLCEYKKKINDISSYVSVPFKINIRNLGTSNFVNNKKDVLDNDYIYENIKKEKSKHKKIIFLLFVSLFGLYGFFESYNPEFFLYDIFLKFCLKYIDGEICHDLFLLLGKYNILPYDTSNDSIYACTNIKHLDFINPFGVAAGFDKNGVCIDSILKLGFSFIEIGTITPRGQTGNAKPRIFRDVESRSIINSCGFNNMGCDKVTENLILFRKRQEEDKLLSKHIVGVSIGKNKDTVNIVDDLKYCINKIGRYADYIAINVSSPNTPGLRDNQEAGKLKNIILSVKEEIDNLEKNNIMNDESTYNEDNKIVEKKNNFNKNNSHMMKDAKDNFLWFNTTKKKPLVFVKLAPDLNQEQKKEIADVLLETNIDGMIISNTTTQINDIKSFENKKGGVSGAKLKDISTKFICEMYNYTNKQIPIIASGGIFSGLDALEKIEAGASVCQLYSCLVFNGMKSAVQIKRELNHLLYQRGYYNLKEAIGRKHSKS
Sequence of Homeobox protein Hox-A13 (Mus musculus) (Q62424 whole entry, looked up): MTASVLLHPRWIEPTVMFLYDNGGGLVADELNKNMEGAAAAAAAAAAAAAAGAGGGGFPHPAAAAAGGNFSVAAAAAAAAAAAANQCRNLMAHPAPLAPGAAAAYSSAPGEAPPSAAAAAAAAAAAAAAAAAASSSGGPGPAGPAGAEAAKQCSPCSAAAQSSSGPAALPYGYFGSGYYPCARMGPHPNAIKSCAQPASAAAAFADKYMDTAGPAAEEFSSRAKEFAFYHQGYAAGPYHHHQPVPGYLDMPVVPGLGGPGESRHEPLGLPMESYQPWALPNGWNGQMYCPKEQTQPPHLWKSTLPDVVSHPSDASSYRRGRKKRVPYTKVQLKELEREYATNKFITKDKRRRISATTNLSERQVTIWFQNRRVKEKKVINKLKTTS
Sequence of E3 ubiquitin-protein ligase XIAP (Homo sapiens) (P98170 whole entry, looked up, the tested form may be a part): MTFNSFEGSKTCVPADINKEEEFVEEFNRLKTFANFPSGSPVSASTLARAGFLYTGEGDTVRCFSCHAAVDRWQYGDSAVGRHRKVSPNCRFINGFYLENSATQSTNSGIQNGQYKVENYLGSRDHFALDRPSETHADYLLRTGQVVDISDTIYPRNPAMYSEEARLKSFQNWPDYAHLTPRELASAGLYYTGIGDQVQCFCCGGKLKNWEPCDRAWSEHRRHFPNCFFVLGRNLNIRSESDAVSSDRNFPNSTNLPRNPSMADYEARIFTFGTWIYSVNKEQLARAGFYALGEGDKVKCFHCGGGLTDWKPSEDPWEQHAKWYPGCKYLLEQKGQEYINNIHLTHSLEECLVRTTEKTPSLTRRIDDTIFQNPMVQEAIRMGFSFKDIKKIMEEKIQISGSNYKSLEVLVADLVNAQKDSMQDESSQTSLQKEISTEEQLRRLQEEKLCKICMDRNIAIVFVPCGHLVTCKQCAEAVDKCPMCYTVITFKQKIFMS

CC(C)CNC(=O)[C@@H]1c2ccccc2C(=O)N(C(C)C)[C@H]1c1ccc(CO)cc1
z-score [1]: 0.0161
z-score [2]: 0.294 (inactive)
z-score [3]: 0.334 (inactive)
composite z-score [4]: -1.57 (inactive)
z-score [5]: 0.348 (inactive)
z-score [6]: -1.19 (inactive)
z-score [7]: 0.855 (inactive)
z-score [8]: 1.76 (inactive)
z-score [9]: 0.609
composite z-score [10]: -0.0434
composite z-score [11]: -0.885 (inactive)
composite z-score (XIP peptide (Xip251-270)): 0.93
z-score [12]: 0.643
z-score [13]: -0.0386 (inactive)
z-score [14]: -0.586 (inactive)
z-score [15]: -0.784 (inactive)

COc1ccc(NN2C(C(O)c3ccc(OC)cc3)C=CC3C(=O)N(C4CCCCC4)C(=O)C32)cc1 (centres undefined)
z-score [1]: 1.52
z-score [2]: -0.365 (inactive)
z-score [3]: 0.363 (inactive)
composite z-score [4]: -0.809 (inactive)
z-score [5]: 1.05 (inactive)
z-score [6]: 0.107 (inactive)
z-score [7]: -0.447 (inactive)
z-score [8]: 0.703 (inactive)
z-score [9]: 0.346
composite z-score [10]: 0.229
composite z-score [11]: 1.3 (inactive)
composite z-score (XIP peptide (Xip251-270)): 0.7
z-score [12]: -0.346
z-score [13]: -4.51 (inactive)
z-score [14]: -1.28 (inactive)
z-score [15]: -1.13 (inactive)

CC(C)C[C@@H]1NC(=O)[C@@]23C(=O)N[C@@H](Cc4ccccc4)C2[C@H](C)[C@@]2(C)O[C@H]2C3/C=C/C/C=C\CNC(=O)[C@@H](CC(C)C)NC1=O (some centres undefined)
z-score [1]: 0.175
z-score [2]: -1.08 (inactive)
z-score [3]: -0.102 (inactive)
composite z-score [4]: -0.0599 (inactive)
z-score [5]: 0.0937 (inactive)
z-score [6]: -0.664 (inactive)
z-score [7]: 0.495 (inactive)
z-score [8]: -0.323 (inactive)
z-score [9]: 0.292
composite z-score [10]: -0.0752
composite z-score [11]: 0.549 (inactive)
composite z-score (XIP peptide (Xip251-270)): 0.414
z-score [12]: -0.0432
z-score [13]: -6.77 (inactive)
z-score [14]: -0.0685 (inactive)
z-score [15]: 0.0529 (inactive)

NCCCC[C@@H]1NC(=O)[C@H]2C[C@@H](C(=O)NCc3ccc(F)cc3)[C@@H](c3cccc(OCCO)c3)N2C1=O
z-score [1]: -1.49
z-score [2]: -0.956 (inactive)
z-score [3]: 0.646 (inactive)
composite z-score [4]: 0.22 (inactive)
z-score [5]: 0.379 (inactive)
z-score [6]: 1.57 (inactive)
z-score [7]: 0.71 (inactive)
z-score [8]: 0.896 (inactive)
z-score [9]: 1.04
composite z-score [10]: -0.271
composite z-score [11]: 0.752 (inactive)
composite z-score (XIP peptide (Xip251-270)): 0.837
z-score [12]: 0.0979
z-score [13]: 5.72 (inactive)
z-score [14]: -0.281 (inactive)
z-score [15]: -0.45 (inactive)

O=C1OCCC=C[C@H]2OC34C=CCN(c5ccc(Cl)cc5)C(=O)[C@H]3N(CCO)C(=O)[C@@H]4C12 (some centres undefined)
z-score [1]: 0.545
z-score [2]: 0.204 (inactive)
z-score [3]: 0.221 (inactive)
composite z-score [4]: -1.45 (inactive)
z-score [5]: -0.317 (inactive)
z-score [6]: 0.132 (inactive)
z-score [7]: -0.947 (inactive)
z-score [8]: -1.04 (inactive)
z-score [9]: -0.202
composite z-score [10]: -0.31
composite z-score [11]: -0.379 (inactive)
composite z-score (XIP peptide (Xip251-270)): 0.561
z-score [12]: -0.136
z-score [13]: -5.37 (inactive)
z-score [14]: -0.399 (inactive)
z-score [15]: -0.576 (inactive)

CCCCC(O)C1C=CC2C(=O)NC(=O)C2N1Nc1ccc(Cl)cc1Cl (centres undefined)
z-score [1]: -2.57
z-score [2]: -16.6 (active)
z-score [3]: -2.26 (inactive)
composite z-score [4]: -0.2 (inactive)
z-score [5]: 0.546 (inactive)
z-score [6]: -5.12 (inactive)
z-score [7]: -0.818 (inactive)
z-score [8]: -1.31 (inactive)
z-score [9]: -2.01
composite z-score [10]: -0.272
composite z-score [11]: -0.0109 (inactive)
composite z-score (XIP peptide (Xip251-270)): -0.405
z-score [12]: -0.565
z-score [13]: -4.78 (inactive)
z-score [14]: -0.515 (inactive)
z-score [15]: -0.438 (inactive)

CN1C(=O)[C@]2(CCC(=O)OC(C)(C)C)N=C(c3ccc(OCCCO)cc3)O[C@@H]2c2ccccc21
z-score [1]: 0.476
z-score [2]: 0.997 (inactive)
z-score [3]: -1.67 (inactive)
composite z-score [4]: 0.42 (inactive)
z-score [5]: -0.441 (inactive)
z-score [6]: 1.09 (inactive)
z-score [7]: 1.01 (inactive)
z-score [8]: 0.679 (inactive)
z-score [9]: -1.56
composite z-score [10]: 0.312
composite z-score [11]: 0.0974 (inactive)
composite z-score (XIP peptide (Xip251-270)): 0.654
z-score [12]: -1.56
z-score [13]: -5.26 (inactive)
z-score [14]: -0.0356 (inactive)
z-score [15]: 0.25 (inactive)

COCCCN1C(=O)[C@@]2(Cc3ccccc31)c1ccccc1C(=O)N(Cc1ccccc1OC)[C@H]2c1ccc(CO)cc1
z-score [1]: -0.525
z-score [2]: -0.0955 (inactive)
z-score [3]: -0.309 (inactive)
composite z-score [4]: -3.75 (inactive)
z-score [5]: 0.292 (inactive)
z-score [6]: -0.724 (inactive)
z-score [7]: 0.487 (inactive)
z-score [8]: -0.128 (inactive)
z-score [9]: -0.0935
composite z-score [10]: -0.0622
composite z-score [11]: -0.184 (inactive)
composite z-score (XIP peptide (Xip251-270)): 0.0806
z-score [12]: 0.861
z-score [13]: -2.34 (inactive)
z-score [14]: 0.177 (inactive)
z-score [15]: 0.217 (inactive)

CCCC=C(CCC)[C@@H](NC(=O)c1ccco1)c1ccc(C(=O)OC)cc1
z-score [1]: 3.5
z-score [2]: 1.39 (inactive)
z-score [3]: 1.12 (inactive)
composite z-score [4]: -0.0216 (inactive)
z-score [5]: -0.387 (inactive)
z-score [6]: 1.67 (inactive)
z-score [7]: -0.422 (inactive)
z-score [8]: -0.245 (inactive)
z-score [9]: -2.8
composite z-score [10]: 0.251
composite z-score [11]: 0.192 (inactive)
composite z-score (XIP peptide (Xip251-270)): 0.585
z-score [12]: -0.465
z-score [13]: -1.4 (inactive)
z-score [14]: -0.125 (inactive)
z-score [15]: -0.17 (inactive)
